Source: PubChem BioAssay (NCI)
This is part of a sample that, as a whole, favours compounds with a hit. Of some 83,000 tested, about 20% had one in any assay.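 Growth was measured after 48 h exposure to one concentration of compound in 96-well plates. Values under 10 count as active.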 The source made the active and inactive calls.

Experiments:
Assay in all cases: NCI-60 one-dose screen, 48 h (100 = growth as untreated, 0 = no growth, -100 = all killed)
Conditions in all cases: 10 µM unless noted
DU-145 prostate = test system: DU-145 prostate
K-562 leukemia = test system: K-562 leukemia
MALME-3M melanoma = test system: MALME-3M melanoma
MDA-MB-231 breast = test system: MDA-MB-231 breast
SF-268 CNS = test system: SF-268 CNS
SF-295 CNS = test system: SF-295 CNS
SF-539 CNS = test system: SF-539 CNS
UACC-257 melanoma = test system: UACC-257 melanoma
M14 melanoma = test system: M14 melanoma
HCT-15 colon = test system: HCT-15 colon
HT29 colon = test system: HT29 colon
SNB-75 CNS = test system: SNB-75 CNS
SNB-19 CNS = test system: SNB-19 CNS
U251 CNS = test system: U251 CNS
PC-3 prostate = test system: PC-3 prostate
SK-MEL-5 melanoma = test system: SK-MEL-5 melanoma
UACC-62 melanoma = test system: UACC-62 melanoma
LOX IMVI melanoma = test system: LOX IMVI melanoma
SK-MEL-28 melanoma = test system: SK-MEL-28 melanoma

Measured: growth

O=c1[nH]nc(-c2ccc(Br)cc2)cc1Cc1ccc(O)cc1
inactive: DU-145 prostate 91.5% | K-562 leukemia 81.5% | MALME-3M melanoma 106% | MDA-MB-231 breast 87.6% | SF-268 CNS 89.8% | SF-295 CNS 107% | SF-539 CNS 102% | UACC-257 melanoma 106% | M14 melanoma 107% | HCT-15 colon 105% | HT29 colon 103% | SNB-75 CNS 91.9% | SNB-19 CNS 81.2% | U251 CNS 105% | PC-3 prostate 80.4% | SK-MEL-5 melanoma 87.1% | UACC-62 melanoma 85.6% | LOX IMVI melanoma 97.4% | SK-MEL-28 melanoma 104%

Cc1cccc(C)c1-c1cc(Cc2ccc(Cl)cc2)c(=O)[nH]n1
inactive: DU-145 prostate 105% | K-562 leukemia 89.5% | MALME-3M melanoma 111% | MDA-MB-231 breast 94.3% | SF-268 CNS 93.6% | SF-295 CNS 104% | SF-539 CNS 111% | UACC-257 melanoma 42.3% | M14 melanoma 114% | HCT-15 colon 107% | HT29 colon 105% | SNB-75 CNS 90.5% | SNB-19 CNS 80.9% | U251 CNS 101% | PC-3 prostate 97.2% | SK-MEL-5 melanoma 98.8% | UACC-62 melanoma 93.7% | LOX IMVI melanoma 93.4% | SK-MEL-28 melanoma 108%

Clc1ccc(N2N=C(c3cccc(Nc4ccncc4)c3)CC2c2ccc(Br)cc2)cc1 (centres undefined)
active: K-562 leukemia 1.38% | MALME-3M melanoma -40.5% | SF-295 CNS -69% | HCT-15 colon -74.7% | HT29 colon -2.76% | U251 CNS -41.5% | LOX IMVI melanoma -96% | SK-MEL-28 melanoma -85.5%
inactive: DU-145 prostate 24.8% | MDA-MB-231 breast 31.8% | SF-268 CNS 72.2% | SF-539 CNS 83.8% | UACC-257 melanoma 77.8% | M14 melanoma 107% | SNB-75 CNS 79.2% | SNB-19 CNS 80.8% | PC-3 prostate 22% | SK-MEL-5 melanoma 68.6% | UACC-62 melanoma 101%

COc1ccccc1-c1c(-c2ccc(Cl)cc2)c2cc3c(cc2[nH]c1=O)OCCO3
inactive: DU-145 prostate 83.6% | K-562 leukemia 44.3% | MALME-3M melanoma 87.4% | MDA-MB-231 breast 95.5% | SF-268 CNS 68.2% | SF-295 CNS 58.5% | SF-539 CNS 88.2% | UACC-257 melanoma 73% | M14 melanoma 72.5% | HCT-15 colon 73.5% | HT29 colon 69.6% | SNB-75 CNS 88.6% | SNB-19 CNS 94.9% | U251 CNS 75.3% | PC-3 prostate 41.5% | SK-MEL-5 melanoma 63.8% | UACC-62 melanoma 71% | LOX IMVI melanoma 73.9% | SK-MEL-28 melanoma 90.4%

Cc1cc(NC(=O)c2cnc(N3CCN(CCOCCOCCOCCOCCC(=O)N[C@H](C(=O)N4C[C@H](O)C[C@H]4C(=O)N[C@@H](C)c4ccc(-c5scnc5C)cc4)C(C)(C)C)CC3)cn2)c2ncccc2c1
active: K-562 leukemia 6.65% | MALME-3M melanoma -31.7% | MDA-MB-231 breast -61.6% | SF-268 CNS 8.05% | SF-295 CNS -14.9% | SF-539 CNS -75.5% | UACC-257 melanoma -5.78% | M14 melanoma -33.7% | HT29 colon 5.72% | SNB-75 CNS 6.69% | U251 CNS 4.36% | PC-3 prostate 1.95% | SK-MEL-5 melanoma -41.1% | UACC-62 melanoma -57.1% | LOX IMVI melanoma -85.8% | SK-MEL-28 melanoma -75.1%
inactive: DU-145 prostate 35% | HCT-15 colon 60.5% | SNB-19 CNS 27.7%

COc1ccc(C(O)c2cc3c(N)c(C(=O)Nc4ccc(Br)cc4)sc3nc2C)cc1 (centres undefined)
active: DU-145 prostate -4.27% | K-562 leukemia 3.49% | M14 melanoma 3.91% | HT29 colon -34.2% | SNB-75 CNS -10.8%
inactive: MALME-3M melanoma 24.8% | MDA-MB-231 breast 54.1% | SF-268 CNS 45.4% | SF-295 CNS 21.6% | SF-539 CNS 27.2% | UACC-257 melanoma 32.3% | HCT-15 colon 18.2% | SNB-19 CNS 36.1% | U251 CNS 17.2% | PC-3 prostate 18.2% | SK-MEL-5 melanoma 16.4% | UACC-62 melanoma 26.1% | LOX IMVI melanoma 33.4% | SK-MEL-28 melanoma 60%

Clc1cc(Cl)cc(N2N=C(c3cccc(Nc4ccncc4)c3)CC2c2ccccc2)c1 (centres undefined)
inactive: DU-145 prostate 35.7% | MALME-3M melanoma 32.7% | MDA-MB-231 breast 58.1% | SF-268 CNS 84.3% | SF-539 CNS 80.9% | UACC-257 melanoma 84.7% | M14 melanoma 64.1% | SNB-75 CNS 77.4% | SNB-19 CNS 88.9% | PC-3 prostate 49.4% | SK-MEL-5 melanoma 79.9% | UACC-62 melanoma 99% | SK-MEL-28 melanoma 11%
active: K-562 leukemia 0.584% | SF-295 CNS 9.59% | HCT-15 colon -71.9% | HT29 colon 1.2% | U251 CNS -31.3% | LOX IMVI melanoma -81.2%

N/C(=N\N=C\c1cc2ccccc2[nH]1)N/N=C/c1cc2ccccc2[nH]1
inactive: DU-145 prostate 112% | K-562 leukemia 61.6% | MALME-3M melanoma 87.9% | MDA-MB-231 breast 99.9% | SF-268 CNS 103% | SF-295 CNS 111% | SF-539 CNS 104% | UACC-257 melanoma 107% | M14 melanoma 99.4% | HCT-15 colon 93.5% | HT29 colon 95.7% | SNB-75 CNS 85.9% | SNB-19 CNS 97.6% | U251 CNS 101% | PC-3 prostate 89.3% | SK-MEL-5 melanoma 84.9% | UACC-62 melanoma 99.2% | LOX IMVI melanoma 98.4% | SK-MEL-28 melanoma 103%

COc1c(Cl)cc(Cl)c2ccc(C=C3C(=O)NC(=S)NC3=O)nc12
active: M14 melanoma -56.2%
inactive: DU-145 prostate 115% | K-562 leukemia 102% | MALME-3M melanoma 106% | MDA-MB-231 breast 113% | SF-268 CNS 99.8% | SF-295 CNS 102% | SF-539 CNS 101% | UACC-257 melanoma 102% | HCT-15 colon 103% | HT29 colon 109% | SNB-75 CNS 95% | SNB-19 CNS 99.2% | U251 CNS 105% | PC-3 prostate 105% | SK-MEL-5 melanoma 101% | UACC-62 melanoma 105% | LOX IMVI melanoma 101% | SK-MEL-28 melanoma 103%

C(=N\Nc1ncc(-c2cc3cc4c(cc3o2)OCO4)s1)/c1c[nH]c2ccccc12
active: DU-145 prostate -41.3% | K-562 leukemia 4.08% | MALME-3M melanoma -45.6% | MDA-MB-231 breast -27% | SF-268 CNS -34.6% | SF-295 CNS -41.1% | SF-539 CNS -80% | UACC-257 melanoma 3.52% | HCT-15 colon 6.56% | SNB-75 CNS -0.264% | SNB-19 CNS 3.35% | U251 CNS -10% | PC-3 prostate 1.87% | SK-MEL-5 melanoma 5.79% | UACC-62 melanoma 1.76% | LOX IMVI melanoma -94%
inactive: M14 melanoma 16.6% | HT29 colon 23.2% | SK-MEL-28 melanoma 30.9%

COc1ccc(-c2nc(SCCC(C)C)nc(N/N=C(/C)c3ccc(C)cc3)c2C#N)cc1
inactive: DU-145 prostate 104% | K-562 leukemia 94.6% | MALME-3M melanoma 103% | MDA-MB-231 breast 71% | SF-268 CNS 93.2% | SF-295 CNS 97.7% | SF-539 CNS 86.9% | UACC-257 melanoma 98% | M14 melanoma 90.4% | HCT-15 colon 92.9% | HT29 colon 112% | SNB-75 CNS 84% | SNB-19 CNS 86.8% | U251 CNS 103% | PC-3 prostate 85.8% | SK-MEL-5 melanoma 94.3% | UACC-62 melanoma 87.4% | LOX IMVI melanoma 91% | SK-MEL-28 melanoma 103%

O=C1NC(=O)C(=Cc2cn(Cc3ccccn3)c3ccccc23)C(=O)N1
inactive: DU-145 prostate 110% | K-562 leukemia 76.4% | MALME-3M melanoma 101% | MDA-MB-231 breast 108% | SF-268 CNS 93.7% | SF-295 CNS 79.5% | SF-539 CNS 94.5% | UACC-257 melanoma 103% | M14 melanoma 99.7% | HCT-15 colon 102% | HT29 colon 111% | SNB-75 CNS 89.2% | SNB-19 CNS 99.7% | U251 CNS 97.2% | PC-3 prostate 94.2% | SK-MEL-5 melanoma 98.3% | UACC-62 melanoma 85.7% | LOX IMVI melanoma 96.7% | SK-MEL-28 melanoma 114%

c1ccc(C2CC(c3cccc(Nc4ccncc4)c3)=NN2c2ccccc2)cc1 (centres undefined)
active: K-562 leukemia 0.756% | MALME-3M melanoma -12.1% | M14 melanoma -57.4% | HCT-15 colon -15.7% | HT29 colon 1.62% | SK-MEL-28 melanoma -56.2%
inactive: DU-145 prostate 67.7% | MDA-MB-231 breast 75.3% | SF-268 CNS 86.6% | SF-295 CNS 78.6% | SF-539 CNS 78.1% | UACC-257 melanoma 34% | SNB-75 CNS 77.3% | SNB-19 CNS 89.1% | U251 CNS 25.6% | PC-3 prostate 54.5% | SK-MEL-5 melanoma 75.3% | UACC-62 melanoma 96.8% | LOX IMVI melanoma 43.7%

O=C(O)CNC(=O)CN1C(=O)c2ccccc2C1=O
inactive: DU-145 prostate 120% | K-562 leukemia 85.8% | MALME-3M melanoma 98.6% | MDA-MB-231 breast 114% | SF-268 CNS 106% | SF-295 CNS 103% | SF-539 CNS 107% | UACC-257 melanoma 76.6% | M14 melanoma 92.7% | HCT-15 colon 105% | HT29 colon 110% | SNB-75 CNS 90.4% | SNB-19 CNS 108% | U251 CNS 96.8% | PC-3 prostate 84.1% | SK-MEL-5 melanoma 99.6% | UACC-62 melanoma 108% | LOX IMVI melanoma 95% | SK-MEL-28 melanoma 103%

Cc1c2c(cc[n+]1Cc1ccc(F)cc1)c1ccc(OCc3cccc(F)c3)cc1n2Cc1cccc(F)c1
active: DU-145 prostate -90.8% | K-562 leukemia -15.8% | MALME-3M melanoma -79.6% | MDA-MB-231 breast -87.7% | SF-268 CNS -94.2% | SF-295 CNS -68.5% | SF-539 CNS -65.4% | UACC-257 melanoma -86% | M14 melanoma -82.1% | HT29 colon -74.9% | SNB-75 CNS -88.7% | SNB-19 CNS -90.3% | U251 CNS -89.4% | PC-3 prostate -44.4% | SK-MEL-5 melanoma -99.4% | UACC-62 melanoma -98% | LOX IMVI melanoma -82.7% | SK-MEL-28 melanoma -91%
inactive: HCT-15 colon 54.3%

CC(C)CN(C(=O)c1ccc(Cl)cc1)c1c(N)n(CC(C)C)c(=O)[nH]c1=O
inactive: DU-145 prostate 112% | K-562 leukemia 103% | MALME-3M melanoma 102% | MDA-MB-231 breast 96.1% | SF-268 CNS 92.3% | SF-295 CNS 84.7% | SF-539 CNS 43.7% | UACC-257 melanoma 103% | M14 melanoma 109% | HCT-15 colon 111% | HT29 colon 111% | SNB-75 CNS 88.4% | SNB-19 CNS 96.6% | U251 CNS 98.8% | PC-3 prostate 89.8% | SK-MEL-5 melanoma 37.6% | UACC-62 melanoma 88.7% | LOX IMVI melanoma 102% | SK-MEL-28 melanoma 107%
